In all, about 48,000 compounds went through this assay and about 13,000 (27%) showed an effect of 50% or more. The list shows a part of the results.

This assay concerns Wolbachia pipientis. In words: Anti-Wolbachia Cell-Based Screen. The format is functional. Further details: scale not given: in the data most compounds retested in dose-response had high values. The conditions noted are these: 5 µM.
`Cc1cc(C)c(CNC(=O)NCC(c2ccccc2)N(C)C)c(=O)[nH]1` (configuration not stated): the “Percent Effect” value worked out at 1.646%.
In the case of `Cc1cnn(CCNCC(O)COc2ccc(C#N)cc2)c1` (configuration not stated) it was -2.958%; in that of `O=S(=O)(Cc1ccccc1)c1nnc(N2CCOCC2)s1`, 4.64%.
Consider `O=C(NCCn1ccc(-c2ccccn2)n1)c1ccncc1`, for which the “Percent Effect” value was -7.154%.
Turning to `O=C(c1ccco1)N(c1ccc(F)cn1)C1CCOCC1`, the “Percent Effect” value is listed as 7.992%.
The same measure for `CC(C)SCc1cccc(NC(=O)NCCc2nnc[nH]2)c1`: 5.819%; for `Cc1n[nH]c(C2CN(C(=O)c3csnn3)CCO2)n1` (configuration not stated): -23.45%; for `N#CCCN(Cc1ccco1)C(=O)COC1CCCCC1`: 5.394%.
In the case of `CSCCCN1CCc2nc(N(C)C)nc(N3CCC(O)CC3)c2C1` it was 3.21%; in that of `CC(=O)c1ccc(C(=O)N2C[C@@H](CN3CCCC3)[C@@H](CO)C2)cc1`, -35.7%; in that of `O=C(Nc1nncs1)N1CCCN(C2CCCCC2)CC1`, -4.459%.
The same measure for `O=C(Cn1cnc(NC(=O)c2ccccn2)n1)NCc1ccccc1`: 11.88%; for `CCn1cnnc1C1CCN(C(=O)c2cnn(C(C)(C)C)c2)CC1`: 107%; for `O=C(NCCN1CCCCC1)c1nc(-c2ccc3cc[nH]c3c2)no1`: 1.073%.
Regarding `Cc1cccc(OCCC(=O)N2CCCN(C(N)=O)CC2)c1C`, the “Percent Effect” value was determined as -12.46%.
The same measure for `Cc1nc2sccn2c1C(=O)N1CCc2c(nc(N(C)C)[nH]c2=O)C1`: 14.79%; for `O=C1NCC2(CCCN(C(=O)Nc3ccc4scnc4c3)CC2)O1` (configuration not stated): -9.08%.
As for `COCc1ccccc1C(=O)OCc1noc(C)n1`, the “Percent Effect” value is 97.59%.
The same measure for `COC(=O)CCC(=O)N1CCC2(CN(Cc3ccccc3)C2)C1`: 108.2%; for `CCCNC(=O)C(C)Nc1ccn(Cc2ccccn2)n1` (configuration not stated): 6.912%.
The same measure for `CCCOC1CCCN(C(=O)c2csc(S(N)(=O)=O)c2)C1` (configuration not stated): 6.923%.
In the case of `CCOC(=O)NC(CNC(=O)c1ncccn1)CC(C)C` (configuration not stated) it was 3.45%; in that of `CNC(=O)c1ccc(C2CN(C(=O)COC)CCO2)nc1` (configuration not stated), -5.036%; in that of `COc1ccccc1OCCN1CCC(N2CCNC2=O)CC1`, -7.605%.
For `COCCNC(=O)[C@@H]1CN(c2ncccn2)C[C@H]2OCC[C@H]21`, the “Percent Effect” value is recorded as -43.81%.
Turning to `Cc1cccc(CNc2nnc(C(C)C)o2)c1`, the “Percent Effect” value is -24.34%.
The same measure for `COCc1nn(Cc2ccc(Br)s2)c(=O)o1`: 93.51%; for `O=C(O)C(F)(F)F.c1coc(CN2CCCn3c(nnc3Cn3cccc3)C2)c1`: 110.6%; for `COCC(=O)N1CCCC2(CCN(c3ccccc3)C2=O)C1` (configuration not stated): -10.31%.
In the case of `Cc1cc(CC(=O)N2CCCC2c2nc(C(C)C)no2)on1` (configuration not stated) it was -3.815%; in that of `O=C(Nc1cc(-c2ccncc2)no1)C1CCCCC1`, -8.136%.
In the case of `CCC1(CO)CCCN(c2ncccc2C#N)C1` (configuration not stated) it was 13.06%.
Regarding `CN(C)S(=O)(=O)N1CC[C@]2(O)CCN(CCCc3cccnc3)C[C@@H]2C1`, the “Percent Effect” value was found to be 99.63%.
In the case of `CC(C)C1CN(c2ncccn2)CCC(=O)N1Cc1ccc(F)cc1` (configuration not stated) it was -1.405%; in that of `NC(=O)c1cccc(CC2CCN(C(=O)Cn3cnnn3)C2)c1` (configuration not stated), -10.16%.
In the case of `O=C(NCC(c1cccs1)N1CCOCC1)c1ccc(F)cc1Cl` (configuration not stated) it was -4.405%.
In the case of `COCC(=O)N1CCCC1c1nccnc1Nc1ncccn1` (configuration not stated) it was 112.6%; in that of `CC(C)C(=O)N1CCN(C(=O)c2cc(C(C)C)on2)[C@H]2CS(=O)(=O)C[C@H]21`, -2.919%; in that of `COc1ccc(-n2cnnc2SCCC#N)cn1`, -2.783%.
For the molecule `Cc1ncsc1C(=O)NCCSCCCO`, the “Percent Effect” value is -0.9457%.
The same measure for `CN1CCOC[C@H]1c1nc(-c2ccncc2)c[nH]1`: -4.576%; for `O=C(c1cnccn1)N1CCN(Cc2ccncc2)c2ncccc2C1`: -4.343%; for `O=C1CCOC[C@]2(CN(Cc3ccccc3)C[C@H]2c2ccccc2F)N1`: 94.73%.
Take `Cc1n[nH]c(C2CN(C(=O)c3ccoc3C)CCO2)n1` (configuration not stated): the “Percent Effect” value is -42.67%.
For `COc1ccccc1[S+]([O-])CC(=O)NCc1cc(F)cc(F)c1` (configuration not stated), the “Percent Effect” value is recorded as -8.178%.
As to `Cc1nnc2n1CCN(Cc1csc(-c3ncccn3)n1)C2`, the “Percent Effect” value amounted to 110.5%.
On to `FC(F)(F)COCCN1CCCC(c2noc(C3CC3)n2)C1` (configuration not stated), for which the “Percent Effect” value is on record as 7.435%.
In the case of `CCCc1ncc(CN(CCOC)Cc2cccs2)cn1` it was -13.63%; in that of `Cc1cnn(CC2CN(Cc3nc(C)c4ccccc4n3)CCO2)c1` (configuration not stated), 114.4%.
In the case of `CNC(=O)C1(C)CCCN1Cc1cnn(C)c1C` (configuration not stated) it was 106.7%; in that of `COCCOc1ccccc1CNCC1COC2(CCCC2)O1` (configuration not stated), 0.05602%; in that of `COCc1cc(N2CCN(c3ccc(Cl)cn3)CC2)n2nccc2n1`, -13.5%.
The same measure for `COCCc1noc(CN(C)C2CCCN(c3ccc(C)nn3)C2)n1` (configuration not stated): -2.157%; for `COCC1CN(C(=O)c2ccco2)Cc2nccn2C1` (configuration not stated): 4.87%; for `Cc1ccc(OCC(=O)NS(=O)(=O)c2c(C)noc2C)cc1C`: 20.27%.
As to `COC1CN(C(=O)NCC(N)=O)CCC(=O)N(C)c2ccccc21` (configuration not stated), the “Percent Effect” value is 111.8%.
Turning to `O=C1CN(C(=O)CC2C(=O)NCCN2CC2CCCCC2)CCN1` (configuration not stated), the “Percent Effect” value is recorded as -19.63%.
The same measure for `CC(C)N1CCOCC2(CCN(c3cnccn3)CC2)C1.O=C(O)C(F)(F)F`: -21.42%.
The same measure for `N#CCCCn1cnc2c(F)cc(Br)cc2c1=O`: 100.3%; for `Cc1ccc(CN2CCn3c(CN(C)C(C)C)cnc3C2)s1.O=C(O)C(F)(F)F.O=C(O)C(F)(F)F`: 102.4%.
The same measure for `NC(=O)C(NCc1cccs1)c1ccccc1` (configuration not stated): 8.593%; for `O=C(c1cc(C2CC2)nc2onc(-c3ccccc3)c12)N1CCOCC1`: 3.139%.
As for `CC(=O)N1C[C@H](c2cc(O)nc(C)n2)[C@@H](c2ccccc2F)C1`, the “Percent Effect” value amounted to 117%.
For `CN(C)c1ccc2c(c1)CN(C(=O)c1cnccn1)C2c1cnco1` (configuration not stated), the “Percent Effect” value came out at 6.67%.
In the case of `CCOc1ncccc1NC(=O)N1CCOCC1C` (configuration not stated) it was -9.997%.
For `CCc1nc(C2CCCN(C(=O)C3=NN(C(C)C)C(=O)CC3)C2)no1` (configuration not stated), the “Percent Effect” value was 7.741%.
The same measure for `CCC(C)(N)c1nc(=O)c(C)c(C)[nH]1` (configuration not stated): -33.14%; for `CCc1c(C)sc2ncnc(N3C[C@H](O)[C@@H](N4CCCC4)C3)c12`: 10.47%.
In the case of `O=C(O)CC(O)(CC(=O)O)C(=O)O.c1ccc(CC2CCN(Cc3ccnc(-c4cccnc4)n3)CC2)cc1` it was 2.968%.
The same measure for `O=C1CCc2cc(NC(=O)N3CCCN(Cc4cccs4)CC3)ccc21`: 4.237%.
Turning to `CC(C)c1cc(C2CCN(Cc3cc(F)cc(F)c3)CC2)[nH]n1`, the “Percent Effect” value is given as 18.27%.
In the case of `CC(C)N1CCC(N2CCCC(C(=O)NCC3(C)COC3)C2)CC1` (configuration not stated) it was -5.464%.
The same measure for `CC(C)N(C)Cc1nnc2n1CCN(S(=O)(=O)C1CC1)CC2.O=C(O)C(F)(F)F`: -7.825%.
As for `Cc1ncnc(N2CCCN(c3nc4ccccc4s3)CC2)c1C`, the “Percent Effect” value is reported as -5.721%.
The same measure for `CC(C)c1nnc2n1CCN(C(=O)c1ccc3cc[nH]c3c1)C2`: -4.188%.
The same measure for `Cc1cnc(C)c(N2CCC(c3nccn3Cc3cscn3)CC2)n1`: 32.35%; for `Cc1nc(C(=O)N2CCC(c3nnc(Cn4ccnc4)n3C)CC2)cs1`: 92.58%; for `CN1CCCC(CCCc2cccnc2)(C(N)=O)C1` (configuration not stated): 112%.
In the case of `Cc1cc2n(n1)CC(CNC1CCN(c3ccc(F)cc3)CC1)CN2` (configuration not stated) it was 8.147%; in that of `Cn1cc(C(=O)N2CCCC2CCc2ccccc2)cn1` (configuration not stated), 11.22%.
On to `CC(C)OCCCNC(=O)CS(=O)(=O)Cc1ccc(C(C)C)cc1`, for which the “Percent Effect” value is listed as 60.49%.
In the case of `O[C@@H]1C[C@H]2CN(Cc3ccccc3)[C@H](Cc3ccccc3)CN2C1` it was 111.3%; in that of `CCC(C)N(Cc1ccsc1)C(=O)c1ccc(CO)cc1` (configuration not stated), 113.9%; in that of `COc1ccc(CNC(=O)NCC2CCOC2)c(C(F)(F)F)c1` (configuration not stated), -17.58%.
In the case of `COc1ccc(-c2nc(CC(=O)N(C)CCC#N)cs2)cc1OC` it was -11.11%; in that of `O=C1CCCN1CC1CN(C(=O)N2CCOCC2)Cc2nccn2C1` (configuration not stated), 4.749%; in that of `Cn1ccc(CN2CCCC(CNS(C)(=O)=O)C2)cc1=O` (configuration not stated), 2.475%.
The same measure for `CCc1cnc(CN(C)C2CCN(c3sccc3C#N)C2=O)s1` (configuration not stated): 1.692%.
Turning to `CCn1nc(C)cc1C(=O)N1C[C@@H]2C[C@@H](c3nc(C)cs3)O[C@@H]2C1`, the “Percent Effect” value is 100.8%.
Consider `Cc1ccc(F)c(OC2(C(=O)O)CCN(C(=O)N3CCCC3)CC2)c1`, for which the “Percent Effect” value turned out to be -14.67%.
The same measure for `CCOC(=O)CC1(Nc2nc(C)nc3c2cnn3C)CCCCC1`: 107.9%; for `Cc1cc(N2CCCN(C(=O)CSCC3CC3)CC2)ccn1`: 97.17%.
The same measure for `Cc1noc(C(C)N2CCC(c3nc4ccccc4[nH]3)CC2)n1` (configuration not stated): -1.749%.
The same measure for `CC(=O)N(C)C(c1cccnc1)c1ccc(F)c(F)c1` (configuration not stated): 0.3352%; for `COc1ccc(CN2C[C@@H]3OCC(=O)N(Cc4nccn4C)[C@@H]3C2)cc1`: -2.723%.
On to `CCN1Cc2cc3c(cc2NCCC1=O)OCO3`, for which the “Percent Effect” value was found to be 124.2%.
In the case of `Cc1ncc(CNC(=O)CCOc2ccccc2)c(C2CCCN2C)n1` (configuration not stated) it was -4.417%.

Values taken from ChEMBL document CHEMBL3988442, “University of Dundee, Small-Polar-MMV Screening Library” (2021).
